Bioassay records deposited in PubChem by several laboratories.
Anthrax LF inh2: Bacillus anthracis LF protease inhibitors, primary screen, biochemical, multiplex microsphere, MLPCN library. inhibition, % at 10 µM. 360,000 compounds, 0.12% hits. multiplex microsphere protease cleavage assay. AID 588501, 2011. Lethal factor (Bacillus anthracis), P15917; note: plate controls were buffer without enzyme for full effect and enzyme alone for no effect
Target sequence (P15917 whole entry, looked up): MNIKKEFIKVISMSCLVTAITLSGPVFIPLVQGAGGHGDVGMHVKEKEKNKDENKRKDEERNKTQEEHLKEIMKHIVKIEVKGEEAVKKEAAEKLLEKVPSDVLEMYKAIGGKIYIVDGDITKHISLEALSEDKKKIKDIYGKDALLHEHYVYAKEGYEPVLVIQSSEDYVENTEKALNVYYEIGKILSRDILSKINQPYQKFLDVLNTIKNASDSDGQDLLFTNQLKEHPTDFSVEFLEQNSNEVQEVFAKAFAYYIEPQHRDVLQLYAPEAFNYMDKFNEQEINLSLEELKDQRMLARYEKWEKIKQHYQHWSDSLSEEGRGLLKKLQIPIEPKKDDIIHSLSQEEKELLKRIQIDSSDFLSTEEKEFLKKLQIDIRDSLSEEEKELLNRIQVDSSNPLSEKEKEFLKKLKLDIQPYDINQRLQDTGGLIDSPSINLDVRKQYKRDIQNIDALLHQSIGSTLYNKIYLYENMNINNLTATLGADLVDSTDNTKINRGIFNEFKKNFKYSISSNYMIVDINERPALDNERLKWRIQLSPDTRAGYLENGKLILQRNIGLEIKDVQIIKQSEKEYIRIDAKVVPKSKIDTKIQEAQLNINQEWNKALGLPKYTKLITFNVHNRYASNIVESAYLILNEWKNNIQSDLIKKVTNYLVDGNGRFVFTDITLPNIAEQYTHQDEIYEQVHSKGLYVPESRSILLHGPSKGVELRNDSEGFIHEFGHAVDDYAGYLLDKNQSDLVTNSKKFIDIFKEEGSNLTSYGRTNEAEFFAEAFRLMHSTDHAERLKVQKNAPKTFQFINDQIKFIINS
BoNT-A LC inh2: BoNT/A light chain protease inhibitors, primary screen, biochemical, flow cytometry, MLPCN library; Botulinum neurotoxin type A light chain protease (Clostridium botulinum A str. ATCC 3502); multiplex microsphere protease substrate cleavage; inhibition, % at 10 µM; 360,000 compounds, 0.17% hits; AID 588499, 2011; note: plate controls were buffer without enzyme for full effect and enzyme alone for no effect
BoNT-F LC inh: BoNT/F light chain protease inhibitors, primary screen, biochemical, flow cytometry, MLPCN library | AID 588497, 2011 | Botulinum neurotoxin type F light chain protease (Clostridium botulinum) | 360,000 compounds, 0.22% hits | Multiplex microsphere protease cleavage assay | inhibition, % at 10 µM; in the data active = inhibition above about 35%, passing the limit was not always enough; inconclusive = no clear call, values can overlap the other calls; note: plate controls were buffer without enzyme for full effect and enzyme alone for no effect
SSB-PriA inh: inhibitors of Klebsiella pneumoniae PriA binding to SSB C-terminal tail, primary screen, biochemical, AlphaScreen | AlphaScreen SSBct-PriA binding, biotinylated peptide | inhibition, % at 33 µM | 430,000 compounds, 0.6% hits; in the data active = inhibition mostly above about 37%, no sharp cut-off; inactive = mostly below about 20%;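 note: plate controls were negative control peptide for no effect and reference peptide for full effect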
Bead autofluor: flagged as autofluorescent in microsphere protease counterscreen | compound autofluorescence counterscreen, microsphere flow cytometry; active compounds read high | fluorescence intensity (concentration not given with the values) | 360,000 compounds, 3.1% hits | AID 624483; in the data active = fluorescence intensity above about 16000; inconclusive = no clear call, values can overlap the other calls
Active calls of the source: *; ! = not confirmed by another sample. A selection: hits, their analogues and other compounds. The true share with any hit is near 3.1%. Cut-off read from the data, not from the text of the source, unless noted: active = inhibition above about 30%; inconclusive = no clear call, values can overlap the other calls; inactive = below that.

How did c1cnc2c(SCc3ccc(-c4nnco4)cc3)cccc2c1 do in these assays?
Anthrax LF inh2: -0.5; BoNT-A LC inh2: 0.7; BoNT-F LC inh: 4.2; SSB-PriA inh: 74.2*; Bead autofluor: 2112

What do the screens show for `CCOC(=O)N1CCN(C(=O)CN(c2ccc(OCC)cc2)S(C)(=O)=O)CC1`?
Anthrax LF inh2: -1.4; BoNT-A LC inh2: 0.7; BoNT-F LC inh: 1.9; SSB-PriA inh: -5.1; Bead autofluor: 22023*

How did Cn1c(/C(C#N)=C(\O)c2ccc(S(=O)(=O)N3CCCCC3)cc2)nc2ccccc21 do in these assays?
Anthrax LF inh2: -2.4; BoNT-A LC inh2: 0.8; BoNT-F LC inh: 0.0; Bead autofluor: 23146*

How did CCn1c2ccccc2c2cc(NC(=O)c3cc(C)on3)ccc21 do in these assays?
Anthrax LF inh2: -2.6; BoNT-A LC inh2: 1.2; BoNT-F LC inh: -3.4; SSB-PriA inh: 1.9; Bead autofluor: 4612

Results for O=[N+]([O-])c1ccc(N2CCCNCC2)c2ncccc12 ?
Anthrax LF inh2: -14.5; BoNT-A LC inh2: 2.0; BoNT-F LC inh: inconclusive; SSB-PriA inh: 0.1; Bead autofluor: 4791

What do the screens show for `CCCc1cc(N2CCCC(C(=O)Nc3cc(Cl)ccc3OC)C2)n2ncnc2n1` (stereo unspecified)?
Anthrax LF inh2: 1.4; BoNT-A LC inh2: inconclusive; BoNT-F LC inh: 0.2; SSB-PriA inh: 13.1; Bead autofluor: 16461*

Results for O=C(O)CCC(=O)Nc1ccc(Br)cn1 ?
Anthrax LF inh2: -6.6; BoNT-A LC inh2: -0.5; BoNT-F LC inh: -7.7; SSB-PriA inh: -1.3; Bead autofluor: 5899

What do the screens show for `CC(C(=O)NCC1(c2ccccc2)CCCC1)N1CCOCC1` (stereo unspecified)?
Anthrax LF inh2: -0.4; BoNT-A LC inh2: -1.2; BoNT-F LC inh: -0.5; SSB-PriA inh: -5.5; Bead autofluor: 23756*

Results for COc1cc2c(C(=O)N3CCN(C)CC3)c(C)oc2cc1Br ?
Anthrax LF inh2: 0.5; BoNT-A LC inh2: -0.2; BoNT-F LC inh: -0.1; SSB-PriA inh: -14.9; Bead autofluor: 19992*

How did CCNC(=S)NN=C(C)c1cccc([N+](=O)[O-])c1 do in these assays?
SSB-PriA inh: 9.3

Results for O=C(COc1ccc(Cl)cc1Cl)NNC(=S)Nc1ccc(F)cc1 ?
Anthrax LF inh2: -1.9; BoNT-A LC inh2: 0.1; BoNT-F LC inh: 0.4; SSB-PriA inh: 9.3; Bead autofluor: 16581*

How did O=C(c1cccc(Cl)c1)N1CCN(C(=O)[C@H]2C[C@@H]2c2ccccc2)CC1 do in these assays?
SSB-PriA inh: -14.0

What do the screens show for `CCOC(=O)c1ccc(N2C(=O)C(O)=C(S(=O)(=O)c3ccccc3)C2c2ccccc2)cc1` (stereo unspecified)?
SSB-PriA inh: 3.0

What do the screens show for `CC(=O)c1ccc(N2CCN(C(=O)c3ccc(Oc4nccnc4N4CCC(C)CC4)cc3)CC2)cc1`?
SSB-PriA inh: 0.0

Results for CCCS(=O)(=O)N1CCc2ccc(NC(=O)c3ccc(-c4ccccc4)cc3)cc2C1 ?
SSB-PriA inh: -13.0

Results for Cc1sc(NC(=S)NC(=O)c2ccc(C(C)(C)C)cc2)c(C#N)c1C ?
Anthrax LF inh2: -1.3; BoNT-A LC inh2: -2.1; BoNT-F LC inh: -2.8; SSB-PriA inh: -11.8; Bead autofluor: 21363*

How did CCS(=O)(=O)n1nc(-c2ccccc2)nc1NCc1ccco1 do in these assays?
Anthrax LF inh2: inconclusive; BoNT-A LC inh2: 0.4; BoNT-F LC inh: -8.0; SSB-PriA inh: -5.4; Bead autofluor: inconclusive

Results for CCCC(C(=O)OCC)P(=O)(c1ccccc1)c1ccccc1 (stereo unspecified) ?
Anthrax LF inh2: -2.7; BoNT-A LC inh2: inconclusive; BoNT-F LC inh: 0.9; SSB-PriA inh: -2.7; Bead autofluor: 23167*

Results for COc1cc(OC)c(/C=N/N2CCN(c3ccccc3OC)CC2)c(OC)c1 ?
Anthrax LF inh2: -2.4; BoNT-A LC inh2: -1.7; BoNT-F LC inh: -4.4; Bead autofluor: 4118

Results for Cc1ccc(S(=O)(=O)N(C)c2nonc2C)cc1 ?
Anthrax LF inh2: 0.6; BoNT-A LC inh2: 0.8; BoNT-F LC inh: -0.7; SSB-PriA inh: -17.6; Bead autofluor: 19642*

Results for Nc1c(C2=NCCO2)nnn1Cc1ccccc1 ?
Anthrax LF inh2: -8.6; BoNT-A LC inh2: -3.3; BoNT-F LC inh: -9.3; SSB-PriA inh: -11.9; Bead autofluor: 17624*
